Bioassay records (PubChem)
ALDH1A1 block: blocks purified human ALDH1A1 activity | P00352 | Purified ALDH1A1, NADH fluorescence, propionaldehyde substrate | Potency, µM (top dose mostly 75.3 µM), without a hit: top-dose activity, negative = inhibition, most hits filed as inhibitors | hit rate 7.3% among 220,000; active means well fitted inhibition curve with a large enough effect, not every such curve was filed as active; inconclusive means small, poorly fitted or top-dose-only effect, or another doubt; inactive means no such curve, though single readings can be large or run the other way;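 further: potency means the concentration at half of the fitted maximal effect; plate controls were no enzyme wells and a reference inhibitor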
Target sequence (P00352 whole entry, looked up): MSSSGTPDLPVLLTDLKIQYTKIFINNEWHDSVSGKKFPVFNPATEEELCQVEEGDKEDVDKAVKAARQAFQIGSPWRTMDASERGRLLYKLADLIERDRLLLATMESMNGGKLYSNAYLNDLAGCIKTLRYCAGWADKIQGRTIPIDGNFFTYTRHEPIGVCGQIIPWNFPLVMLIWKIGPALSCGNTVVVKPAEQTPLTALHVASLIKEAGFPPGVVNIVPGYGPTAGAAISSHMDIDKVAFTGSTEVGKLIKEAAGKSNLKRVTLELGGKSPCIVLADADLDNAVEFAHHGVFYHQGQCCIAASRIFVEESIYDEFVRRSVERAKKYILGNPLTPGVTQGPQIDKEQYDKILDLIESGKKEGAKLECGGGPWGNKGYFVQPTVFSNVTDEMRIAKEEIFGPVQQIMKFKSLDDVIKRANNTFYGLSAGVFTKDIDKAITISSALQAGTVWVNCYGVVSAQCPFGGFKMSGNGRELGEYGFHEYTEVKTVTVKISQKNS
HPGD block: inhibitors of human 15-hydroxyprostaglandin dehydrogenase (HPGD). purified HPGD, NADH fluorescence kinetic, PGE2 substrate. Potency, µM, for the others: at the highest dose activity change, negative = inhibition, hits mostly inhibitors. hit rate 4.3% among 150,000; active means well fitted inhibition curve with a large enough effect, not every such curve was filed as active; inconclusive means small, poorly fitted or top-dose-only effect, or another doubt; inactive means no such curve, though single readings can be large or run the other way; further: potency means the concentration at half of the fitted maximal effect; on the % scale 0 is the no-effect control and ±100 the full control effect
Target sequence (P15428 whole entry, looked up): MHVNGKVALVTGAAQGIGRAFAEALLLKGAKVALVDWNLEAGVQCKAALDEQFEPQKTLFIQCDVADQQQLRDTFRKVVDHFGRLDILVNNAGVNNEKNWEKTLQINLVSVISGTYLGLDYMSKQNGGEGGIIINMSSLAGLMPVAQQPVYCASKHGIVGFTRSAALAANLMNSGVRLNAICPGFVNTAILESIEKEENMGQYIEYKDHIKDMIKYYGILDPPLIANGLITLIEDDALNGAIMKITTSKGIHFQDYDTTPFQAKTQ
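20 nM HPGD preincubated 15 min at room temperature with compound in 50 mM Tris-HCl pH 8, 0.01% Tween 20. Started with 1 mM NAD+ and 30 uM prostaglandin E2; NADH fluorescence (360/450 nm) read 5 times over 30-s intervals, last minus first.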
HTT aggregate: reduces HttQ103-GFP aggregates in PC12 cells; AID 1688; hit rate 1.1% among 220,000; Potency, µM (doses to about 46.1 µM), for the others: top-dose activity change, negative = inhibition, most hits filed as inhibitors; PC12 HttQ103-GFP aggregates, Acumen cytometry, 40 h; further: potency means the concentration at half of the fitted maximal effect; on the % scale 0 is the no-effect control and ±100 the full control effect; nearly all actives have a fitted effect of over 60% in size
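PC12/HTTQ103-GFP, ecdysone-inducible; teb 100 nM; cpd qHTS titration; GFP aggregates read on laser cytometer, Ex 488/Em 500-530 nm.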
HTT cytoprotect: cytoprotection in Huntington HTT-Q103 PC12 cell model; PC12 HTT-Q103 induced, cytoprotection, ATP luminescence, 40 h; Potency, µM (doses to about 56.4 µM), without a hit: cytoprotection (ATP increase), actives largely listed as activators; hit rate 0.14% among 230,000; AID 1471; further: potency means the concentration at half of the fitted maximal effect; % of control where 0% means no effect; nearly all actives have a fitted effect of over 45% in size
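Rat PC12, Q103 Htt exon1-GFP fusion, ecdysone promoter; tebufenozide inducer 100 nM final; compound titration; qHTS, 1500 cells/well; ATPlite luminescent read.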
IMPase inh: IMPase inhibition in cells | P97697 | CHO-M1 cells, IP1 accumulation, HTRF TR-FRET ratio | inhibition (IP1 accumulation), % at 46.1 µM | 120,000 tested, under 10 active | AID 901; active means well fitted curve in the direction sought with a large enough effect in the signal ratio, not every such curve was filed as active; inconclusive means small, poorly fitted or top-dose-only effect, or a change in a side signal; inactive means no such curve, though single readings can be large or run the other way; the % refers to the signal ratio;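 further: cells stimulated with carbachol in lithium chloride buffer; plate controls were DMSO basal wells for no effect and reference inhibitor wells for full effect; higher means more IMPase inhibition seen as more IP1 and lower FRET ratio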
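CHO-M1, 2000 cells/well, cultured 16–30 h; cpd up to 46 uM; carbachol (50 uM solution, stimulation buffer w/ 50 mM LiCl, pH 7.4), 30 min 37C; IP-One TR-FRET, 10 min RT; Ex 320/Em 665, 620; Hill-fit AC50.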
IMPase Li inh: cell-permeable IMPase inhibitors with lithium potentiation; CHO-M1 cells, IP1 TR-FRET (IP-One), carbachol + lithium; hit rate 0.35% among 210,000; Potency, µM (highest dose often 59.4 µM), inactives show at the top dose activity, negative = IMPase inhibition, usual class: inhibitors;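 further: IP1 builds up when IMPase is blocked and the TR-FRET signal falls; potency means the concentration at half of the fitted maximal effect; plate controls were basal vehicle for no effect and high inhibitor control for full effect; nearly all actives have a fitted effect of over 50% in size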
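Readout is a homogeneous TR-FRET IP1 immunoassay (Ex 320, Em 665 and 620), where raised cytosolic IP1 lowers signal. Cells were CHO-M1 treated 30 min at 37C with test compounds plus a little lithium; AC50 values came from Hill-equation fitting.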
Active calls of the source: *; ! = not confirmed by another sample; [ ] = remark or other dose. Sampled rows, rich in hits. Any-hit rate of the full collection: about 9.4%. Unless noted, the call rests on the fitted dose curve; in most records, active means well fitted curve in the direction sought with a large enough effect; inconclusive means small, poorly fitted or top-dose-only effect, or another doubt; inactive means no such curve, though single readings can be large; an effect the other way counts as inactive or inconclusive.

Screening CC(C)COC(=O)c1ccccc1C(=O)OCC(C)C returned ALDH1A1 block inconclusive, HPGD block -9%, HTT aggregate 5%[9.22 µM], HTT cytoprotect -18% and IMPase Li inh 15%.
For O=[N+]([O-])c1cccc(O)c1 the results were ALDH1A1 block inconclusive, HPGD block -10%, HTT cytoprotect 25% and IMPase Li inh 4%.
`O=C(Oc1ccccc1)N1CCC[C@@]2(CCN(Cc3cc(C(F)(F)F)cc(C(F)(F)F)c3)C2)C1` gave ALDH1A1 block 1%, HPGD block 1%, HTT cytoprotect 1% and IMPase Li inh 1%.
CN[C@H](Cc1ccccc1)c1cccc(OC)c1O was read as ALDH1A1 block 5%[13.5 µM], HPGD block -6%, HTT cytoprotect -7%[10 µM] and IMPase Li inh 0%.
For ClCC[N+]12CC[N+](CCCl)(CC1)C2 (tested in a mixture with another compound) the results were ALDH1A1 block inconclusive, HPGD block 1%, HTT cytoprotect -2%[10 µM] and IMPase Li inh -4%.
For C[C@@H]1CC[C@H]2[C@@H](C)C(=O)O[C@@H]3OC4(C)CC[C@@H]1C32OO4 (stereo not given in full) the results were ALDH1A1 block 3%, HPGD block -3%, HTT aggregate 3.2µM*, HTT cytoprotect -154% and IMPase Li inh -5%.
Screening COc1cc2c3cc1Oc1c(O)c(OC)cc4c1[C@@H](Cc1ccc(cc1)Oc1cc(ccc1O)C[C@H]3N(C)CC2)N(C)CC4 returned ALDH1A1 block -5%[13.5 µM], HPGD block -9%, HTT cytoprotect 9%[10 µM] and IMPase Li inh 14%.
`C[C@]1(O)CC[C@H]2[C@@H]3[C@@H](O)CC4=CC(=O)CC[C@@]4(C)[C@H]3CC[C@]21C` gave ALDH1A1 block 20%[13.5 µM], HPGD block -3%, HTT cytoprotect -4%[10 µM] and IMPase Li inh -4%.
Screening CC(=O)c1ccc(Oc2ccc(C(=O)c3ccc(C)c(C)c3)cc2[N+](=O)[O-])cc1 returned ALDH1A1 block 0.79µM*, HPGD block 7.1µM*, HTT aggregate 15%, HTT cytoprotect 20%[10 µM] and IMPase Li inh 1%.
`Fc1ccc(NC2=NCCS2)cc1Cl` gave ALDH1A1 block 7%, HPGD block 13µM*, HTT aggregate 4%, HTT cytoprotect 5%, IMPase inh 4 and IMPase Li inh 24%[38.3 µM].
O=C(O)CCCCC1SCC2NC(=O)NC21 (stereo not given) was read as ALDH1A1 block -2%, HPGD block -8%, HTT aggregate 14%[9.22 µM], HTT cytoprotect 13µM*!, IMPase inh 1 and IMPase Li inh 3%.
Screening CN1C(=O)NC(=O)[C@]2(Cc3ccccc3N3CCN(c4ccccc4)CC32)C1=O (stereo not given in full) returned ALDH1A1 block 25µM*, HPGD block -12%, HTT aggregate -3%, HTT cytoprotect -10%, IMPase inh -3 and IMPase Li inh 28%[38.3 µM].
Screening COc1ccc(C(=O)c2c(C)n(CCN3CCOCC3)c3cc(I)ccc23)cc1 returned ALDH1A1 block 5µM*, HPGD block -9%, HTT cytoprotect inconclusive, IMPase inh 3 and IMPase Li inh 32%.
COc1ccc(N(CC(=O)Nc2cccc(SC)c2)S(C)(=O)=O)cc1Cl was read as ALDH1A1 block 14µM*, HPGD block inconclusive, HTT aggregate 8%[9.22 µM], HTT cytoprotect 1%, IMPase inh 9 and IMPase Li inh 21%[38.3 µM].
`Cc1cccc2c1=NC(=O)/C(=C/c1c(O)[nH]c(=O)[nH]c1=O)C=2` gave ALDH1A1 block 0.5µM*, HPGD block inconclusive, HTT aggregate -16%, HTT cytoprotect 6%[10 µM], IMPase inh -11 and IMPase Li inh -4%.
Screening CN1C[C@@H](CNC(=O)OCc2ccccc2)C[C@H]2c3cccc4c3c(cn4C)C[C@@H]21 returned HTT cytoprotect -10%[1.9 µM].
`O=C(O)c1ccccc1Nc1cccc(C(F)(F)F)c1` gave ALDH1A1 block 9%, HPGD block 28µM*!, HTT aggregate 4%, HTT cytoprotect -1%, IMPase inh -5[20.6 µM] and IMPase Li inh -1%.
For COc1ccc(OC)c(N2C(=O)NC(=O)C3(Cc4cc(C)ccc4N(C)C3)C2=O)c1 (stereo not given) the results were ALDH1A1 block inconclusive, HPGD block -11%, HTT aggregate 8%, HTT cytoprotect -14%, IMPase inh -11 and IMPase Li inh 2%[38.3 µM].
CCn1nc(/C=C/c2ccccc2)nc2c(=O)n(C)c(=O)nc1-2 was read as ALDH1A1 block 2%, HTT aggregate 22%[9.22 µM], HTT cytoprotect 24%[10 µM] and IMPase Li inh 8%.
COc1ccc(OCC#CCN2CCCCCC2)cc1 was read as ALDH1A1 block 22µM*, HTT aggregate -8% and IMPase Li inh 22%.
`Cc1cc(N2C(=O)C3CCCN3C2c2sccc2C)no1` (stereo not given) gave ALDH1A1 block 1.6µM*, HTT aggregate inconclusive, HTT cytoprotect -9% and IMPase inh -2.
`O=c1[nH]c(=O)n(Cl)c(=O)n1Cl` gave HTT aggregate 2% and HTT cytoprotect 14µM*.
`CCCCCCCCCCCCCl` gave ALDH1A1 block 17%, HPGD block 1%, HTT cytoprotect 7% and IMPase Li inh 7%.
Screening Cc1ccc(NC(=[OH+])c2cc3ccccc3cc2O)c(C)c1.Cc1ccc(NC(=[OH+])c2cc3ccccc3cc2O)c(C)c1.[Ni] returned ALDH1A1 block -20%[13.5 µM], HPGD block 1.8µM*, HTT cytoprotect 8%[10 µM] and IMPase Li inh 7%.
For CC1CN(c2ccc([N+](=O)[O-])cc2Cl)CCN1 (stereo not given) the results were ALDH1A1 block 16µM*, HTT aggregate -9%, HTT cytoprotect -17% and IMPase Li inh -10%.
For COc1ccccc1N1C(=O)NC(=O)/C(=C\c2cnn(-c3ccccc3)c2)C1=O the results were ALDH1A1 block 8.9µM*, HTT aggregate -1% and IMPase Li inh 9%.
For ClCCl the results were ALDH1A1 block inconclusive, HPGD block -7%, HTT cytoprotect 21% and IMPase Li inh 4%.
Screening Oc1ccc(Cl)cc1Cc1ccccc1 returned ALDH1A1 block -5%, HPGD block 10µM*, HTT aggregate -21%, HTT cytoprotect 15% and IMPase Li inh 0%.
COC12C(COC(N)=O)C3=C(C(=O)C(C)=C(N)C3=O)N1CC1C2N1C (stereo not given) was read as HTT aggregate 10%[9.22 µM] and HTT cytoprotect -27%[10 µM].
